In PubChem BioAssay (NCI):
Compounds without any hit were thinned out: in the full panel of roughly 79,000, 15% have a hit. Unmarked numbers belong to inactive results. Calls of active or inactive are those of the source. Cut-off read from the data, not from the text of the source: active = growth inhibition above about 70%; inactive = the rest.

Columns and labels:
[1] = NCI Yeast Anticancer Drug Screen. Data for the rad50 strain (AID 155);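 note: 0% = growth of vehicle-only cultures of the same strain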; conditions: S. cerevisiae rad50 strain growth inhibition; at 50.0 µM; active compounds read high
Procedure, shortened: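 A DNA repair-deficient yeast mutant serves as the test organism; compound-induced growth inhibition is calculated against vehicle-treated cells.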

[2] = NCI Yeast Anticancer Drug Screen. Data for the mec2-1 strain (AID 157); conditions: S. cerevisiae mec2-1 strain, at 50.0 µM, active compounds read high
Procedure, shortened: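 Cells of the genetically defined mec2-1 yeast strain are incubated with test compound. Inhibition of growth is calculated against vehicle-treated controls.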

[3] = NCI Yeast Anticancer Drug Screen. Data for the sgs1 mgt1 strain (AID 161);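 note: 0% = growth of cultures given vehicle only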; conditions: S. cerevisiae sgs1 mgt1 strain, at 50.0 µM, active compounds read high
Procedure, shortened: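 Genetically altered yeast, compound exposure, growth inhibition relative to vehicle.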

[4] = NCI Yeast Anticancer Drug Screen. Data for the cln2 rad14 strain (AID 165);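 note: 0% = growth equal to vehicle treated cultures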; conditions: S. cerevisiae cln2 rad14 strain, at 50.0 µM, active compounds read high
Procedure, shortened: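 The screen exposed genetically defined yeast (cln2 rad14) to test compounds and scored growth inhibition relative to vehicle-treated controls.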

[5] = NCI Yeast Anticancer Drug Screen. Data for the bub3 strain (AID 167); conditions: S. cerevisiae bub3 mutant strain, at 50.0 µM, active compounds read high
Procedure, shortened: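 Inhibition values come from growth of compound-treated mutant yeast normalised to vehicle-treated controls.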

[6] = NCI Yeast Anticancer Drug Screen. Data for the mlh1 rad18 strain (AID 175); conditions: S. cerevisiae mlh1 rad18 strain growth inhibition; at 50.0 µM; active compounds read high
Procedure, shortened: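 Compound-treated yeast growth, normalised to vehicle controls. Strain bears defined DNA repair mutations.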

CCOC(=O)CNC(=O)CNC(=O)CNS(=O)(=O)c1ccc(C)cc1
growth inhibition [1]: -22.1% | growth inhibition [2]: 15.2% | growth inhibition [3]: 3.1% | growth inhibition [4]: -28.5% | growth inhibition [5]: 10.9% | growth inhibition [6]: -45.8%

CCC(=O)Oc1ccc(CCC(C)=O)cc1
growth inhibition [1]: -0.55% | growth inhibition [2]: -6.35% | growth inhibition [3]: -14.2% | growth inhibition [4]: -38.9% | growth inhibition [5]: -10.6% | growth inhibition [6]: 30.5%

Cc1ccc(-n2cnc3c(=O)[nH]cnc32)cc1N
growth inhibition [1]: -12.6% | growth inhibition [2]: 5.45% | growth inhibition [3]: 3.3% | growth inhibition [4]: -9.9% | growth inhibition [5]: -6.25% | growth inhibition [6]: 11.2%

CCCC(CCC)C(=O)OCC(=O)c1ccc(-c2ccccc2)cc1
growth inhibition [1]: -1.4% | growth inhibition [2]: -2.6% | growth inhibition [3]: 5% | growth inhibition [4]: -43.9% | growth inhibition [5]: 2.7% | growth inhibition [6]: -0.1%

OCC1OC2OC(c3ccccc3)(c3ccc(OCc4ccccc4)nc3OCc3ccccc3)OC2C1O (stereo unspecified)
growth inhibition [1]: 25.9% | growth inhibition [2]: 2.6% | growth inhibition [3]: 0.6% | growth inhibition [4]: 14.8% | growth inhibition [5]: -10.4% | growth inhibition [6]: 2.8%

O=C(CCC(=O)C1CCC/C1=N/O)Nc1ccc(Cl)cc1 (stereo unspecified)
growth inhibition [1]: -40.4% | growth inhibition [2]: -0.4% | growth inhibition [3]: 7.4% | growth inhibition [4]: 26.1% | growth inhibition [5]: 9.55% | growth inhibition [6]: 21.1%

Cc1cccc(Cl)c1NC(=O)c1ccc(C(=O)Nc2c(C)cccc2Cl)cc1
growth inhibition [1]: -3% | growth inhibition [2]: -17.1% | growth inhibition [3]: 5.25% | growth inhibition [4]: 4.05% | growth inhibition [5]: 2.6% | growth inhibition [6]: -12.1%

COC(=O)Cc1c(C(C)=O)[nH]c2ccccc12
growth inhibition [1]: 19.5% | growth inhibition [2]: 9.2% | growth inhibition [3]: 4.35% | growth inhibition [4]: 20.6% | growth inhibition [5]: 4.25% | growth inhibition [6]: 13.1%

OC(CBr)CBr
growth inhibition [1]: 1.8% | growth inhibition [2]: -7.45% | growth inhibition [3]: 0.4% | growth inhibition [4]: -42.8% | growth inhibition [5]: -3.05% | growth inhibition [6]: 9.9%

c1ccc(CC2NCCc3c2[nH]c2ccccc32)cc1 (stereo unspecified)
growth inhibition [1]: -14.2% | growth inhibition [2]: 2.9% | growth inhibition [3]: -5.05% | growth inhibition [4]: -6.2% | growth inhibition [5]: -11.9% | growth inhibition [6]: 1.5%

CCCCC1NNC(CCCC)NN1 (stereo unspecified)
growth inhibition [1]: 2.8% | growth inhibition [2]: -15.2% | growth inhibition [3]: -18.8% | growth inhibition [4]: -25.8% | growth inhibition [5]: -6.3% | growth inhibition [6]: -1.4%

CC([N+](=O)[O-])S(=O)(=O)c1ccccc1 (stereo unspecified)
growth inhibition [1]: 3.55% | growth inhibition [2]: -20.1% | growth inhibition [3]: -10.4% | growth inhibition [4]: -7.45% | growth inhibition [5]: -2.95% | growth inhibition [6]: 5.5%

Nc1nc(SCCc2ccccc2)c2[nH]cnc2n1
growth inhibition [1]: -2.35% | growth inhibition [2]: -4.35% | growth inhibition [3]: -42.6% | growth inhibition [4]: -16.6% | growth inhibition [5]: -20.4% | growth inhibition [6]: 7%

O=C1c2ccccc2C(=O)N1CCS(=O)(=O)CCS(=O)(=O)CCN1C(=O)c2ccccc2C1=O
growth inhibition [1]: -0.1% | growth inhibition [2]: 4.95% | growth inhibition [3]: -14.9% | growth inhibition [4]: -37.5% | growth inhibition [5]: -0.95% | growth inhibition [6]: 4.5%

CC(C)[C@@H]1CC[C@@H](C)C[C@H]1OC(=O)/C=C1\C(C(=O)O[C@@H]2C[C@H](C)CC[C@H]2C(C)C)[C@H]2C=C[C@@H]1O2 (stereo partly specified)
growth inhibition [1]: -6.15% | growth inhibition [2]: -13.6% | growth inhibition [3]: -9.35% | growth inhibition [4]: -25.1% | growth inhibition [5]: -27.1% | growth inhibition [6]: 6.5%

COc1ccc(NC(=O)CCc2cc(-c3ccc(O)c(OC)c3)nc(NC#N)n2)cc1
growth inhibition [1]: -8.1% | growth inhibition [2]: 9% | growth inhibition [3]: -37% | growth inhibition [4]: 6% | growth inhibition [5]: 27.6% | growth inhibition [6]: -28.9%

N/C(=N\Cl)C(Cl)(Cl)Cl
growth inhibition [1]: -17.9% | growth inhibition [2]: -16.5% | growth inhibition [3]: 6.25% | growth inhibition [4]: -26.6% | growth inhibition [5]: 2.1% | growth inhibition [6]: -21.4%

CC1(C)OCC(C2OC(C)(C)OC2C(CO)Nc2ccc([N+](=O)[O-])cc2[N+](=O)[O-])O1 (stereo unspecified)
growth inhibition [1]: 53% | growth inhibition [2]: 21.4% | growth inhibition [3]: 59.1% | growth inhibition [4]: 41.4% | growth inhibition [5]: 11.2% | growth inhibition [6]: 49.1%

CC(C)N(C(=O)C12C3C4C1(I)C1C2C3(I)C41C(=O)N(C(C)C)C(C)C)C(C)C (stereo unspecified)
growth inhibition [1]: -9.55% | growth inhibition [2]: 23.1% | growth inhibition [3]: 25.9% | growth inhibition [4]: 18.6% | growth inhibition [5]: -0.25% | growth inhibition [6]: -12.2%

O=C(NCCNCCCNC(=O)c1cc(-c2ccccc2)nc2ccccc12)c1cccc(O)c1O
growth inhibition [1]: 8.4% | growth inhibition [2]: 22.6% | growth inhibition [3]: 33.1% | growth inhibition [4]: 22.6% | growth inhibition [5]: 49.5% | growth inhibition [6]: 44.2%

CCOc1ccc(NC(=O)c2c(N/N=C/c3ccc(OC)cc3)nc(=O)[nH]c2C)cc1
growth inhibition [1]: -14.2% | growth inhibition [2]: -31.5% | growth inhibition [3]: -21.6% | growth inhibition [4]: -8.7% | growth inhibition [5]: -15.6% | growth inhibition [6]: -28.7%

O=C(CCSCCC(=O)N/N=C/c1ccccc1F)N/N=C\c1ccccc1F
growth inhibition [1]: 22.6% | growth inhibition [2]: 10.7% | growth inhibition [3]: 38.1% | growth inhibition [4]: 27.4% | growth inhibition [5]: 24.4% | growth inhibition [6]: 21.8%

c1ccc(SC(Sc2ccccc2)=C2CCC2)cc1
growth inhibition [1]: 9.7% | growth inhibition [2]: -8.1% | growth inhibition [3]: 10.4% | growth inhibition [4]: 14.8% | growth inhibition [5]: 18% | growth inhibition [6]: -6.35%

CC(=O)Nc1cc2cc(NS(=O)(=O)c3ccc(Cl)c(Cl)c3)ccc2oc1=O
growth inhibition [1]: 8.35% | growth inhibition [2]: -1.55% | growth inhibition [3]: 0.35% | growth inhibition [4]: 19.9% | growth inhibition [5]: -4% | growth inhibition [6]: 10.4%

[N-]=[N+]=NC(c1ccccc1)S(=O)c1ccccc1 (stereo unspecified)
growth inhibition [1]: 98.1% (active) | growth inhibition [2]: 98.5% (active) | growth inhibition [3]: 95.8% (active) | growth inhibition [4]: 48% | growth inhibition [5]: 96.3% (active) | growth inhibition [6]: 91% (active)

CCc1c2c(nc3ccc(O)cc13)-c1cc3c(c(=O)n1C2)COC(=O)[C@]3(O)CC
growth inhibition [1]: 33.2% | growth inhibition [2]: -5.5% | growth inhibition [3]: -5.9% | growth inhibition [4]: 10.6% | growth inhibition [5]: 7.5% | growth inhibition [6]: -7.25%

CN1CCCCC1=O
growth inhibition [1]: -0.15% | growth inhibition [2]: -2.6% | growth inhibition [3]: 6.15% | growth inhibition [4]: 8.65% | growth inhibition [5]: 8.65% | growth inhibition [6]: 9.8%

CCCCCCC(C)N1C(=O)c2ccccc2C1=O (stereo unspecified)
growth inhibition [1]: 6.25% | growth inhibition [2]: 6.75% | growth inhibition [3]: 4.75% | growth inhibition [4]: -39.1% | growth inhibition [5]: 0.7% | growth inhibition [6]: -8.4%

CC1(c2ccco2)CCC(=O)CC1=O (stereo unspecified)
growth inhibition [1]: 4.2% | growth inhibition [2]: 4.25% | growth inhibition [3]: 4.1% | growth inhibition [4]: 11.2% | growth inhibition [5]: -12.9% | growth inhibition [6]: 1.1%

CC1CC2OC(=O)C(C)C2CC2(C)C(OC3OC(CO)C(O)C(O)C3O)OCCC12 (stereo unspecified)
growth inhibition [1]: 11.7% | growth inhibition [2]: 2.25% | growth inhibition [3]: -17.9% | growth inhibition [4]: 4.4% | growth inhibition [5]: -6.8% | growth inhibition [6]: -49.7%

O=C(OCC1OC(c2ccccc2)OC2C(COC(=O)c3ccccc3)OC(c3ccccc3)OC12)c1ccccc1 (stereo unspecified)
growth inhibition [1]: 4.4% | growth inhibition [2]: 6.1% | growth inhibition [3]: -0.6% | growth inhibition [4]: 6.7% | growth inhibition [5]: 12.4% | growth inhibition [6]: 14.1%

CCC(CC)(C1CCC(=O)CC1)C1CCC(=O)CC1
growth inhibition [1]: 45.9% | growth inhibition [2]: -3.55% | growth inhibition [3]: -1.05% | growth inhibition [4]: -9.2% | growth inhibition [5]: 37.1% | growth inhibition [6]: 13.6%

CC(C)NC(=O)OCc1c(COC(=O)NC(C)C)n(C)c2c1ccc1ccccc12
growth inhibition [1]: 89.8% (active) | growth inhibition [2]: 84.8% (active) | growth inhibition [3]: 83.8% (active) | growth inhibition [4]: 84.5% (active) | growth inhibition [5]: 87.5% (active) | growth inhibition [6]: 85.5% (active)

CCCN(CCC)S(=O)(=O)c1ccc(NC(=O)OC(CC)c2ccco2)cc1 (stereo unspecified)
growth inhibition [1]: 27.8% | growth inhibition [2]: -3.8% | growth inhibition [3]: 8% | growth inhibition [4]: 7.85% | growth inhibition [5]: -5.5% | growth inhibition [6]: 8.8%

O=C1OC(c2ccccc2)C=C1Nc1ccccc1 (stereo unspecified)
growth inhibition [1]: 9.55% | growth inhibition [2]: 12.4% | growth inhibition [3]: -3.05% | growth inhibition [4]: -12.1% | growth inhibition [5]: 17% | growth inhibition [6]: 9.4%

COC(=O)CN(C(=O)c1ccc(OC(C)=O)cc1)c1ccccc1
growth inhibition [1]: 4.25% | growth inhibition [2]: 23.3% | growth inhibition [3]: -6.7% | growth inhibition [4]: 9.1% | growth inhibition [5]: 3.45% | growth inhibition [6]: -28.1%

O=C1NC(Nc2ccccc2)=NC(C(F)(F)F)(C(F)(F)F)N1
growth inhibition [1]: -1.5% | growth inhibition [2]: 1.1% | growth inhibition [3]: 36% | growth inhibition [4]: 32.5% | growth inhibition [5]: 39.6% | growth inhibition [6]: -8%

CC(O)(C#Cc1ccccc1)c1nc2ccccc2s1 (stereo unspecified)
growth inhibition [1]: 1.2% | growth inhibition [2]: -5% | growth inhibition [3]: -4.95% | growth inhibition [4]: -7.65% | growth inhibition [5]: 17.2% | growth inhibition [6]: 4.35%

CCOC(=O)C(C)(C(=O)OCC)n1cnc2c1c(=O)n(C)c(=O)n2C
growth inhibition [1]: 8.05% | growth inhibition [2]: -7.6% | growth inhibition [3]: -12.6% | growth inhibition [4]: 9.8% | growth inhibition [5]: 10.8% | growth inhibition [6]: 4.8%

O=[n+]1c2c(n([O-])c3cc(Cl)c(Cl)cc31)CCC2
growth inhibition [1]: 25.4% | growth inhibition [2]: -2.4% | growth inhibition [3]: 22.9% | growth inhibition [4]: 5.05% | growth inhibition [5]: 4% | growth inhibition [6]: 28.4%

CC12CCC3C(CCC4CCCCC43C)C1CCC2CO (stereo unspecified)
growth inhibition [1]: 21.8% | growth inhibition [2]: 16.4% | growth inhibition [3]: 17.8% | growth inhibition [4]: -11.3% | growth inhibition [5]: 23.2% | growth inhibition [6]: 36.5%
